According to the supplement of paper PMC10849652:
Of roughly 7,900 targets only a part is listed; those with a hit were picked by preference. About 0.6% of all pairs of compound and target were hits. Unmarked numbers belong to inactive results.

Assays:
Test in all cases: log2 fold change, soluble protein after heating vs DMSO (PISA); higher = thermal stabilisation; K562 cells, 10 uM, 30 min; active = over 0.2 and 3.5 SD of the protein, either way, in both replicates (recomputed)
IRAK-1-4 Inhibitor I = compound: C1COCCN1CCN2C3=CC=CC=C3N=C2NC(=O)C4=CC(=CC=C4)[N+](=O)[O-] [IRAK-1-4 Inhibitor I]
Outline: (§1)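 Thermal stability values are relative to control samples and come from duplicates. They are expressed as log2 fold changes. For measurement, K562 cells (2×10^6 cells/mL) received 10 μM compound for 30 min, and aliquots were heated for 3 min over 48°C-58°C, pooled, and extracted at 4°C in PBS with 0.5% NP-40. Soluble protein, the supernatant after 21,000xg for 90 min, was quantified by TMTpro 16plex LC-MS/MS with equalised channel sums.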

ibrutinib = compound: C=CC(=O)N1CCC[C@@H](n2nc(-c3ccc(Oc4ccccc4)cc3)c3c(N)ncnc32)C1 [ibrutinib]
Outline: as §1

[1] = compound: CC(=O)c1cnc2ccc(-c3cc(Cl)c(O)c(Cl)c3)nc2c1N[C@H]1CC[C@H](CN(C)C)CC1
Outline: as §1

ralimetinib = compound: CC(C)(C)Cn1c(N)nc2ccc(-c3[nH]c(C(C)(C)C)nc3-c3ccc(F)cc3)nc21 [ralimetinib]
Outline: as §1

[2] = compound: CC(C)(O)CC(=O)NCCn1ccc2ncnc(Nc3ccc(Oc4cccc(C(F)(F)F)c4)c(Cl)c3)c21
Outline: as §1

[3] = compound: CC(C)C1=C2N=C(C=C(N2N=C1)NCC3=CC=CC=C3)NCCCCCCN
Outline: as §1

[4] = compound: CC(C)C[C@@H](C=O)NC(=O)[C@H](CC(C)C)NC(=O)[C@H](CC(C)C)NC(=O)OCc1ccccc1
Outline: as §1

pinometostat = compound: CC(C)N(C[C@H]1O[C@@H](n2cnc3c(N)ncnc32)[C@H](O)[C@@H]1O)[C@H]1C[C@@H](CCc2nc3cc(C(C)(C)C)ccc3[nH]2)C1 [pinometostat]
Outline: as §1

[5] = compound: CC1=C(C(CC(=O)N1)C2=CC=C(C=C2)C(F)(F)F)C(=O)NC3=C(C=C4C(=C3)C=NN4)F
Outline: as §1

[6] = compound: CC1=C(C2=C(C=C1)C(=O)C3=CC=CC=C3N2CCCN)C
Outline: as §1

[7] = compound: CC1=C(C=C(C=C1)NC(=O)C2=CC(=CC=C2)C(C)(C)C#N)NC3=CC4=C(C=C3)N=CN(C4=O)C
Outline: as §1

[8] = compound: CC1=C(C=C(C=C1)NC(=O)C2=CC(=CC=C2)N(C)C)NC(=O)C3=CC=C(C=C3)O
Outline: as §1

[9] = compound: CC1=CC=C(C=C1)SC2=C3C=C(SC3=CN=C2)C(=O)N
Outline: as §1

[10] = compound: CC1=NC(=CC=C1)C2=C(N=C(N2)C(C)(C)C)C3=CC4=NC=CN=C4C=C3
Outline: as §1

Nexturastat A = compound: CCCCN(Cc1ccc(C(=O)NO)cc1)C(=O)Nc1ccccc1 [Nexturastat A]
Outline: as §1

vemurafenib = compound: CCCS(=O)(=O)Nc1ccc(F)c(C(=O)c2c[nH]c3ncc(-c4ccc(Cl)cc4)cc23)c1F [vemurafenib]
Outline: as §1

[11] = compound: CCCS(=O)(=O)Nc1ccc(F)c(C(=O)c2c[nH]c3ncc(Cl)cc23)c1F
Outline: as §1

[12] = compound: CCCc1cc(C)[nH]c(=O)c1CNC(=O)c1cc(-c2ccnc(N3CCN(C)CC3)c2)cc2c1cnn2C(C)C
Outline: as §1

givinostat = compound: CCN(CC)Cc1ccc2cc(COC(=O)Nc3ccc(C(=O)NO)cc3)ccc2c1 [givinostat]
Outline: as §1

barasertib = compound: CCN(CCCOc1ccc2c(Nc3cc(CC(=O)Nc4cccc(F)c4)[nH]n3)ncnc2c1)CCOP(=O)(O)O [barasertib]
Outline: as §1

Sequence of UniProt Q5VZM2 (Q5VZM2 whole entry, looked up): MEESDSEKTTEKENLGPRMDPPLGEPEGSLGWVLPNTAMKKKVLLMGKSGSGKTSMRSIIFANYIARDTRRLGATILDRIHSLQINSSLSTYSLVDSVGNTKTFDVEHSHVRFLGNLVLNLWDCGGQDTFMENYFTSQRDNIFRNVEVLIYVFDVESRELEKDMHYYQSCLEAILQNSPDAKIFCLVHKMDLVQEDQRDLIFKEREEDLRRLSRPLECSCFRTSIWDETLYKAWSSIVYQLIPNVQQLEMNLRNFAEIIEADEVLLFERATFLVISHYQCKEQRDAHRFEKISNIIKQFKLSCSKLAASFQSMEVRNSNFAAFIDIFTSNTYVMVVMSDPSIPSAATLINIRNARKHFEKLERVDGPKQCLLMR
Sequence of UniProt Q99590 (Q99590 whole entry, looked up): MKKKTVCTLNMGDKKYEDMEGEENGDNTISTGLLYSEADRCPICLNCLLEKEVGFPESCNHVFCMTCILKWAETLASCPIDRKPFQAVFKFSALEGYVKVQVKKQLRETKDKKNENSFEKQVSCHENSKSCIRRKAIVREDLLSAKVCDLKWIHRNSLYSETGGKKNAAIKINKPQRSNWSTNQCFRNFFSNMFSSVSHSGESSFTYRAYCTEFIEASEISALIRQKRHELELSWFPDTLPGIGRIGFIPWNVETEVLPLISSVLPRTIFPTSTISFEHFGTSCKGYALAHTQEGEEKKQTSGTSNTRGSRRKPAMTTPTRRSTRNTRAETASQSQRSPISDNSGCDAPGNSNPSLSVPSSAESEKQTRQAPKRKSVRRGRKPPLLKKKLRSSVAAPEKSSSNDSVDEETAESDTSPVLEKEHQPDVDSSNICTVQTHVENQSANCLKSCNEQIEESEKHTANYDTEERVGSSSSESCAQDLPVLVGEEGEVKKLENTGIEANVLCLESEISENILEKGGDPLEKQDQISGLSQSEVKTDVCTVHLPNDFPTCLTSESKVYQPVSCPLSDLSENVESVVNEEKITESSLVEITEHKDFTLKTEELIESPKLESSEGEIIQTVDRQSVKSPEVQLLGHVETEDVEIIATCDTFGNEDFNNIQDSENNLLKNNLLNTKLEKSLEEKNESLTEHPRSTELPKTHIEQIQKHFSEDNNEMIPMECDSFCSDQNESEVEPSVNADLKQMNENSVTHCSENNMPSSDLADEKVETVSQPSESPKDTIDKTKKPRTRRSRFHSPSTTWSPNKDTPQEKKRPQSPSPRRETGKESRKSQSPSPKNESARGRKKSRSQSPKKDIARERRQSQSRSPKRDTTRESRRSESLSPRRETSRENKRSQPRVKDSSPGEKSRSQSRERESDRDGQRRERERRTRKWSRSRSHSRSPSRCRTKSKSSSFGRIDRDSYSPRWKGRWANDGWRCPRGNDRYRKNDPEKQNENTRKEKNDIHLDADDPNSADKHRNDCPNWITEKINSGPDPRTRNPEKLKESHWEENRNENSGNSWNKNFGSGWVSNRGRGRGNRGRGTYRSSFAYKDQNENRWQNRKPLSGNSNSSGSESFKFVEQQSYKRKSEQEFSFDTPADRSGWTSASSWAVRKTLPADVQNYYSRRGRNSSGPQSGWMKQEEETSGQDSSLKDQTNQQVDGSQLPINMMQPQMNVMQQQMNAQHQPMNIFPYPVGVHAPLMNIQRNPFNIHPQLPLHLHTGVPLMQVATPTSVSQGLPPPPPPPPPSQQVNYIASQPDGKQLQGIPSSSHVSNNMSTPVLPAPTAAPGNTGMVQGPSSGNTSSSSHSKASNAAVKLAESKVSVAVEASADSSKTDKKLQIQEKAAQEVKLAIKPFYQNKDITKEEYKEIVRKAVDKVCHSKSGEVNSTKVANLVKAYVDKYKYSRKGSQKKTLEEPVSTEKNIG
Sequence of UniProt Q96IZ7 (Q96IZ7 whole entry, looked up): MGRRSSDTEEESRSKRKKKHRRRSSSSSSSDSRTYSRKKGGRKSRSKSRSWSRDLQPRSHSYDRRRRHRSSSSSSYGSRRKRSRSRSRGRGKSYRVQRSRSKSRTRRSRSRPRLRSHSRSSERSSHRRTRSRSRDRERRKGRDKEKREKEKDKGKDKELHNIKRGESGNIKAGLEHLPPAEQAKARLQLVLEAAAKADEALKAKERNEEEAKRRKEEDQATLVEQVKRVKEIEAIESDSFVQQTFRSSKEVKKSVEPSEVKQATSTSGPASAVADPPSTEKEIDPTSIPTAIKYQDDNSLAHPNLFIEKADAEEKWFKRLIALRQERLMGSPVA
Sequence of UniProt O15027 (O15027 whole entry, looked up): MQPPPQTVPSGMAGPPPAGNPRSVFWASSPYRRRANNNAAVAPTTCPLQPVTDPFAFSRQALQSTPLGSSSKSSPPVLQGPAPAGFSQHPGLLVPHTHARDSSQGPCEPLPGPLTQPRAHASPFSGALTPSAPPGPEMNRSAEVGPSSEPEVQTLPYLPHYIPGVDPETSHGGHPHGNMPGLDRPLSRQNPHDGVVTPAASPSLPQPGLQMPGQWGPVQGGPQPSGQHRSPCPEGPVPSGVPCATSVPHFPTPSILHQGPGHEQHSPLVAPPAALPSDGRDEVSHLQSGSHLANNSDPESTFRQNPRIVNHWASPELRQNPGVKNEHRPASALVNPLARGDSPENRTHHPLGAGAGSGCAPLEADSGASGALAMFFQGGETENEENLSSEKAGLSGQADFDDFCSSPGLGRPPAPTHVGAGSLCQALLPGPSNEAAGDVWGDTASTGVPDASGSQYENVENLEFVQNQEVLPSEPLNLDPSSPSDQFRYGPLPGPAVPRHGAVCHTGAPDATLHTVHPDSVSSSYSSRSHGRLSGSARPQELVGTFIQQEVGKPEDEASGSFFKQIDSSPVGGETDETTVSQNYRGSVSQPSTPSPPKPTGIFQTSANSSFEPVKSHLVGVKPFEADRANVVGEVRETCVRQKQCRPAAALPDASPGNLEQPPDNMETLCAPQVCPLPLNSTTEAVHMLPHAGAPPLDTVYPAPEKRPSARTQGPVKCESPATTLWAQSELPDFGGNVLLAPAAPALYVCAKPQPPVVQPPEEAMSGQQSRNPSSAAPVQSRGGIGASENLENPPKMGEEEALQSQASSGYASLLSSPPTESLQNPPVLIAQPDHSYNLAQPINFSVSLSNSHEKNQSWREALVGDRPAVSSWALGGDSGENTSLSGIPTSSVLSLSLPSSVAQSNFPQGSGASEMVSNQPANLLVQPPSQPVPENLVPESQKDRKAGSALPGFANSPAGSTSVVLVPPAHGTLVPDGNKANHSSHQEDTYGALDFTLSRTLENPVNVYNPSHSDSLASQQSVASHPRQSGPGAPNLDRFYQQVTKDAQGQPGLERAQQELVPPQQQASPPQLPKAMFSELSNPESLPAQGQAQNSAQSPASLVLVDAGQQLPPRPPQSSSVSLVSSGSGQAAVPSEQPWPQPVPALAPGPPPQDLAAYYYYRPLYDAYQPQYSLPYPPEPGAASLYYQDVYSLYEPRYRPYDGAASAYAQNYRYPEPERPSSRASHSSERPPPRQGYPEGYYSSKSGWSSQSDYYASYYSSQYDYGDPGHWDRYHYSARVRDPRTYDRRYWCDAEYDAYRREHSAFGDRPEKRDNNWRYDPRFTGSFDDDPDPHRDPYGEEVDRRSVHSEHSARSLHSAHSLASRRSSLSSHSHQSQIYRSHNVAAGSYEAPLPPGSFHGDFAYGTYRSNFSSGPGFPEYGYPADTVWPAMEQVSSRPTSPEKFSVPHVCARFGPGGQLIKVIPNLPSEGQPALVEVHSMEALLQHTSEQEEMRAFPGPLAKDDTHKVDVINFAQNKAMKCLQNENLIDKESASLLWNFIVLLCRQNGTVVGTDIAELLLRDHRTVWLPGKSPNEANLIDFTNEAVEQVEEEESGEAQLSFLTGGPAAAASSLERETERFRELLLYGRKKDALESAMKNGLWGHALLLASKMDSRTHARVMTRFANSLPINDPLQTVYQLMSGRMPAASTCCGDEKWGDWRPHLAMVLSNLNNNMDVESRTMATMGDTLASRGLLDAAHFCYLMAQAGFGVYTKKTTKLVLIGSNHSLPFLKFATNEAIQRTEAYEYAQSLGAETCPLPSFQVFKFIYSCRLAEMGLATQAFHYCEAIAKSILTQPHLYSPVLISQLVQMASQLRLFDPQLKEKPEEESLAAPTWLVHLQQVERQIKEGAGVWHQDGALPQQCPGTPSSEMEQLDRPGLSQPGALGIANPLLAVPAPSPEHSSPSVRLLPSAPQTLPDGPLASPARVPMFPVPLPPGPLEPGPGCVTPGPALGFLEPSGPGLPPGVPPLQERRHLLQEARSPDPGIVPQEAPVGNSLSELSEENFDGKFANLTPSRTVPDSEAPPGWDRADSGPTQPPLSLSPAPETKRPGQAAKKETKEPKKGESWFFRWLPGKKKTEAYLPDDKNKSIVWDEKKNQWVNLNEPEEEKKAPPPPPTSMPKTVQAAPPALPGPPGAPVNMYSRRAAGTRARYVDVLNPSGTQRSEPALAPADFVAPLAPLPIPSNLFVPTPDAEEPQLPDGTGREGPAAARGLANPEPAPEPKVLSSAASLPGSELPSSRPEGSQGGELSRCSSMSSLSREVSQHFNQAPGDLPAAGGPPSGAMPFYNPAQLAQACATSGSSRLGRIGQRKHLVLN
Sequence of UniProt Q92696 (Q92696 whole entry, looked up): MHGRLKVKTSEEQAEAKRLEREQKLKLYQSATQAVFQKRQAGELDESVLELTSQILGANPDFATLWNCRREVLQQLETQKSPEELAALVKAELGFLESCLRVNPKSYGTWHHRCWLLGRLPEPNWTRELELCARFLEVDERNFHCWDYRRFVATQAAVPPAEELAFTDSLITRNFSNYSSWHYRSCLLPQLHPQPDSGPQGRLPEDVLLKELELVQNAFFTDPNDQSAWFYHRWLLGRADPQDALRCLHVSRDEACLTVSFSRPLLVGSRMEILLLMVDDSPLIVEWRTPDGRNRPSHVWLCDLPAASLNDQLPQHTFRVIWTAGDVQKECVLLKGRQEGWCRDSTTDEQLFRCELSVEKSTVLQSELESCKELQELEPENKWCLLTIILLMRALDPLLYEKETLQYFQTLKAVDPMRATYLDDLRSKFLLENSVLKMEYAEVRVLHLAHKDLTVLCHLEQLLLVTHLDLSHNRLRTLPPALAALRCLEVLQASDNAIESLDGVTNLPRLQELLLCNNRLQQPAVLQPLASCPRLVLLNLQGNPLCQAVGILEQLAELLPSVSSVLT

Row | Target | log2 fold change (IRAK-1-4 Inhibitor I) | log2 fold change (ibrutinib) | log2 fold change [1] | log2 fold change (ralimetinib) | log2 fold change [2] | log2 fold change [3] | log2 fold change [4] | log2 fold change (pinometostat) | log2 fold change [5] | log2 fold change [6] | log2 fold change [7] | log2 fold change [8] | log2 fold change [9] | log2 fold change [10] | log2 fold change (Nexturastat A) | log2 fold change (vemurafenib) | log2 fold change [11] | log2 fold change [12] | log2 fold change (givinostat) | log2 fold change (barasertib)
1 | RABGGTA (UniProt Q92696) | 0.064 | -0.021 | -0.02 | -0.038 | -0.021 | 0.049 | -0.041 | -0.027 | 0 | 0.046 | 0.019 | 0.04 | -0.004 | 0.002 | -0.084 | 0.003 | 0.005 | -0.023 | -0.024 | 0.017
2 | RIPK1 (UniProt Q13546) | -0.104 | -0.081 | -0.201 | 0.195 | -0.023 | -0.23 | 0.14 | 0.123 | -0.014 | 0.056 | 0.101 | -0.043 | -0.002 | -0.178 | 0.109 | 0.054 | 0.135 | 0.092 | 0.094 | 0.085
3 | RPL38 (UniProt P63173) | 0.014 | 0.01 | 0 | 0.043 | 0.113 | 0 | 0.124 | 0.07 | 0.013 | -0.026 | 0.032 | 0.017 | -0.038 | -0.045 | 0.075 | -0.003 | 0.006 | 0.069 | -0.054 | -0.025
4 | SLC18B1 (UniProt Q6NT16) | 0.135 | 0.042 | 0.016 | -0.044 | -0.023 | -0.356 (active) | -0.05 | 0.02 | 0.05 | -0.036 | -0.016 | -0.194 | -0.07 | -0.111 | 0.034 | 0.069 | 0.005 | -0.044 | -0.02 | 0.084
5 | SEC31A (UniProt O94979) | -0.076 | -0.11 | 0.005 | 0.028 | -0.054 | -0.008 | 0.033 | 0.071 | 0.016 | 0.095 | -0.053 | -0.052 | 0.015 | 0.019 | 0.102 | 0.054 | 0.064 | -0.032 | 0.098 | 0.052
6 | RALA (UniProt P11233) | -0.005 | 0.038 | 0.018 | -0.113 | 0.096 | 0.103 | -0.033 | -0.123 | -0.024 | 0.054 | -0.007 | -0.006 | 0.02 | 0.132 | 0.021 | -0.031 | 0.05 | 0.019 | -0.002 | -0.001
7 | RRP9 (UniProt O43818) | -0.043 | 0.017 | -0.062 | 0.014 | 0.133 | -0.04 | -0.002 | 0.01 | 0.136 | -0.432 (active) | -0.03 | 0.057 | -0.046 | -0.081 | 0.095 | -0.026 | -0.074 | 0.009 | 0.047 | -0.084
8 | RSRC2 (UniProt Q7L4I2) | 0.03 | -0.035 | -0.284 (active) | 0.012 | -0.033 | -0.013 | -0.026 | -0.019 | 0.028 | 0.016 | -0.048 | 0.04 | -0.058 | 0 | 0.015 | 0.007 | 0.003 | -0.063 | -0.013 | 0.01
9 | SCAF11 (UniProt Q99590) | 0.076 | 0.099 | 0.714 (active) | 0.166 | -0.084 | 0.134 | 0.213 | 0.157 | -0.036 | 0.112 | -0.089 | 0.154 | -0.079 | -0.275 | 0.003 | -0.158 | -0.031 | 0.035 | -0.034 | 0.165
10 | SEC16A isoform 5 (UniProt O15027) | -0.136 | -0.062 | -0.069 | 0.172 | -0.177 | -0.282 (active) | 0.046 | 0.097 | -0.027 | 0.025 | -0.079 | -0.042 | 0.036 | -0.001 | 0.044 | 0.035 | -0.031 | 0.061 | 0.09 | 0.043
11 | SAFB2 (UniProt Q14151) | -0.065 | -0.012 | 0.026 | 0.037 | 0.165 | 0.042 | 0.049 | 0.05 | 0.018 | -0.074 | 0.011 | 0.068 | -0.024 | 0.011 | 0.203 | -0.048 | -0.038 | 0.097 | -0.011 | -0.029
12 | RSRC1 (UniProt Q96IZ7) | -0.062 | 0.034 | -0.178 | -0.01 | 0.056 | -0.071 | 0.009 | -0.017 | -0.012 | 0.047 | 0.041 | 0.013 | 0.006 | 0.056 | 0.02 | -0.046 | 0.004 | -0.026 | 0.019 | -0.031
13 | RCOR1 (UniProt Q9UKL0) | -0.037 | -0.036 | -0.14 | 0.002 | -0.08 | 0.002 | -0.034 | 0.026 | 0.025 | 0.021 | -0.061 | -0.089 | 0.037 | 0.021 | 0.054 | 0.016 | 0.029 | -0.032 | 0.114 | 0.01
14 | RBM27 (UniProt Q9P2N5) | -0.123 | 0.023 | -0.338 (active) | -0.045 | -0.063 | -0.479 (active) | 0.042 | 0.028 | 0.088 | 0.05 | 0.031 | -0.008 | 0.01 | -0.018 | 0.025 | -0.008 | 0.09 | 0.041 | 0.013 | 0.009
15 | RRAGB (UniProt Q5VZM2) | 0.034 | 0.029 | 0.08 | 0.002 | -0.012 | -0.162 | 0.011 | 0.039 | -0.016 | 0.026 | 0.013 | 0.018 | 0.011 | -0.01 | -0.071 | 0.001 | 0.028 | -0.023 | -0.044 | -0.004
16 | RABGAP1L isoform 3 (UniProt Q5R372) | 0.057 | 0.02 | 0.011 | -0.012 | -0.206 | -0.068 | -0.034 | -0.006 | -0.137 | 0.055 | 0.002 | 0.018 | 0.018 | -0.005 | -0.058 | -0.008 | 0.073 | 0.03 | 0.034 | 0.022
